Compounds with a hit are over-represented: about 4.6% of the library has one in this group of screens.
TRHR ag: TRH receptor (human) agonism. P34981. TRHR cells, calcium flux fluo-8, FDSS agonist mode. activation, % at 2 µM. actives 0.18% (n = 360,000). AID 493084
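Steps: seed TRHR cells overnight; add fluo-8 no-wash Ca dye, RT 30 min–1.5 h; record 10 s baseline; pin-transfer compounds; monitor fluorescence 1 cycle/s for the agonist window. Calcium increases flag candidate agonists.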
D1 agonist: agonists of human D1 dopamine receptor. P21728. HEK293 T-REx D1 cells, calcium flux, agonist mode. activation, % at 2 µM. actives 1% (n = 360,000). AID 504660
Target sequence (P21728 whole entry, looked up): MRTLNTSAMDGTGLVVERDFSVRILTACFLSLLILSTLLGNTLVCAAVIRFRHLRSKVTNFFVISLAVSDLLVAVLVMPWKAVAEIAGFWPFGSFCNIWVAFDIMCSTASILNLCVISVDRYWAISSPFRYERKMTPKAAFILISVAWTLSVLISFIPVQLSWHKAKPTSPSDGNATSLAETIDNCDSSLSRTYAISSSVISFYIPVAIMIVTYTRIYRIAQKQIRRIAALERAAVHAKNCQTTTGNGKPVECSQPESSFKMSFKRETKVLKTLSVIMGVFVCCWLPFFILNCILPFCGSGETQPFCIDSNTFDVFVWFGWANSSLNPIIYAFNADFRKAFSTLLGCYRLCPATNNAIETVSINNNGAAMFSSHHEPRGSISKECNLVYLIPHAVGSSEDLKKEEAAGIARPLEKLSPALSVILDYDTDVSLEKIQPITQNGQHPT
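Tetracycline-induced HEK293 TREx D1 cells, force-coupled to calcium signalling, were dye-loaded with a no-wash calcium kit. Compound was pin-added after a 10 s baseline. Fluorescence was read kinetically at 1 cycle/s for 180 s, with calcium rises flagged as agonism.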
D1 antag: antagonists of human D1 dopamine receptor. P21728. HEK293 TREx D1 cells, calcium flux, dopamine EC80; hits give low values. activity change, negative = inhibition, % at 10 µM. actives 3.2% (n = 360,000). AID 504652; in the data active = activity change below about -30%
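Allosteric or orthosteric antagonism assessed as attenuation of the calcium response to EC80 dopamine, added 180 s after compound, in induced HEK293 Trex D1 cells loaded with no-wash calcium dye.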
TRHR enhancer: allosterically enhances the human TRH receptor; actives 0.66% (n = 360,000); P34981; AID 493056; TRHR cells, fluo-8 calcium fluorescence, EC20 TRH enhancement; enhancement, % at 2 µM; in the data active = enhancement above about 30%
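Enhancer read-out: after compound pinning and an initial kinetic agonist-mode read, an EC20 of TRH (10 nM final) was injected and fluo-8 calcium signal (Ex 480/Em 530) followed at 1 s/cycle for 100 cycles in TRHR-expressing cells.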
D1 PAM: enhances dopamine response at the human D1 receptor | P21728 | potentiation, % at 10 µM | HEK293 TREx D1 cells, calcium flux, dopamine EC20 potentiation | actives 0.036% (n = 360,000) | AID 504651; in the data active = potentiation above about 30%
A number is an active result; i = inactive; nt = not tested or not shown; ! = not active in a repeat. Rule as the data show it, unless noted: active = activation above about 30%; inactive = the rest.

SMILES	TRHR ag	D1 agonist	D1 antag	TRHR enhancer	D1 PAM
CCOC(=O)c1c(C)c(-c2ccccc2)n(CC(=O)Nc2cc(C)ccc2OC)c1C	i	i	i	i	i
COc1ccc(N2CC(NC(=O)C(c3ccccc3)c3ccccc3)CC2=O)cc1OC (stereo not drawn)	i	i	nt	i	i
O=C(/C=C/c1ccc(Cl)cc1)N1CCN(c2ncccn2)CC1	i	i	i	i	i
COC(=O)CN1C(=O)S/C(=C/c2ccc(N3CCCCC3)o2)C1=O	56	57	i	i	i
COc1cc(Cl)c(S(=O)(=O)NCCc2c(C)[nH]c3c(C)cccc23)cc1Cl	i	i	i	i	i
CCN(Cc1ccccc1)C(=O)c1cccc(S(=O)(=O)N2CCN(c3ccc(F)cc3)CC2)c1	i	i	-63.3	i	i
CCSc1ncc(Cl)c(C(=O)Nc2ccc(S(=O)(=O)N(C)c3ccccc3)cc2)n1	i	i	i	i	i
CC(=O)CC1(C)OC(N)=C(C#N)C1(C#N)C#N (stereo not drawn)	i	i	-30	i	i
Cc1cccc(Nc2ncc(NC(=O)c3cccc(F)c3)c(Nc3cccc(C)c3)n2)c1	i	i	i	i	i
Cc1ccc(CNC(=O)CSCc2ccccc2)cc1	i	i	i	i	i
Cc1ccc(C(=O)CC2(O)C(=O)N(Cc3ccccc3)c3ccccc32)c(C)c1 (stereo not drawn)	i	58	i	i	i
Cc1ccc(OCC(=O)c2cc(C)n(CC(F)(F)F)c2C)c([N+](=O)[O-])n1	i	i	i	i	i
CNc1ncc(Cc2ccccc2)s1	i	i	-53	i	i
C=CCN1C(=O)/C(=C/c2ccc(OCC(=O)O)cc2)S/C1=N/c1nccs1	i	i	i	i	i
S=C(NCc1ccco1)Nc1ccccc1	i	i	i	i	i
CCS(=O)(=O)N1CCN(c2ccccc2)CC1	i	i	i	32.3	i
O=C(OCCN1C(=O)c2cccc3c(N4CCOCC4)ccc(c23)C1=O)c1cccc(Cl)c1	35.1	82.7	i	i	i
Cc1ccc(CSc2nc(=O)c3c(n2C)NC(=O)CC3c2ccc(OC(C)C)cc2)cc1 (stereo not drawn)	i	46	i	i	i
CCOC(=O)CSc1nc2ccc(NC(=O)c3ccccc3)cc2s1	i	i	i	i	i
CCCc1cc(=O)oc2c(CN(CC)CC)c(O)c(Cl)cc12	i	i	-43.6	i	i
Cc1cc(C(=O)CN2C(=O)NC(C)(CC(C)C)C2=O)c(C)n1-c1ccc2c(c1)OCO2 (stereo not drawn)	i	i	-46	i	i
CSc1ccc(CCNC(=O)c2sc3ncccc3c2-n2cccc2)cc1	i	i	i	i	i
Cc1cc(C)c(CSc2nnc(C)n3c2cc2occc23)c(C)c1	i	i	i	i	i
Cc1cc(Cl)ccc1Oc1ncc(-c2ccc(Cl)cc2)cn1	i	i	-66	i	i
Cc1ccc(S(=O)(=O)N2CCN(S(=O)(=O)N3CCC(C)CC3)CC2)c(C)c1	i	i	i	i	i
SMILES	TRHR ag	D1 agonist	D1 antag	TRHR enhancer	D1 PAM
O=C(NC1CCCCC1)C(c1ccccc1)N(Cc1ccco1)C(=O)Cn1cnc2ccccc21 (stereo not drawn)	i	i	-44	i	i
O=C(O)CCN1C(=O)C2C3c4ccccc4C(c4ccccc43)[C@@H]2C1=O (stereo partly drawn)	i	i	-31	i	i
Cc1ccc(S(=O)(=O)N/N=C/c2ccc(C(=O)O)cc2)cc1	i	i	i	i	i
COC(=O)c1cn(-c2ccccc2)c(C)c1C(=O)OC	i	50	i	i	i
CCOC(=O)C1(CCOc2ccccc2)CCN(Cc2ccc(O)c(Cl)c2)CC1	i	i	-39	i	i
COc1ccc(CNC(=O)CSc2nc3ccc(N)cc3s2)cc1	42	i	-32	i	i
CC(O)CNc1nc2sc3c(c2c(=O)n1CCc1ccccc1)CCCCC3 (stereo not drawn)	i	i	i	i	i
COc1ccc(C)cc1NC(=O)c1sc2nc(-c3ccc(F)cc3)cn2c1C	i	i	i	i	i
CCN(CC)c1cc(C)c2cc(NC(=O)/C=C/c3cc(OC)c(OC)c(OC)c3)ccc2n1	i	i	i	i	i
C=CCN1C(=O)C2(NNc3ccccc3O2)c2ccccc21 (stereo not drawn)	i	45	i	i	i
COc1cc(/C=C/C(=O)c2ccc([N+](=O)[O-])o2)ccc1O	i	i	i	i	i
CN(Cc1ccco1)c1ncnc2ccc(-c3ccccc3Cl)cc12	i	i	-39.5!	i	i
CN(C(=O)CC1C(=O)NCCN1Cc1ccc(F)c(F)c1)C1CCOCC1 (stereo not drawn)	i	i	-42	i	i
COc1cccc(C2=CC(c3cc(OC)ccc3OC)n3nnnc3N2)c1 (stereo not drawn)	i	i	-42	i	i
COC(=O)c1ccc(/C=C(\C#N)c2nc3ccccc3s2)cc1	i	56	i	i	i
CCNC(=O)COC(=O)c1cc(C)n(-c2ccccc2)c1C	i	i	-54.8	i	i
COc1ccccc1NC(=O)CSc1ncc2c(n1)-c1cc(Cl)ccc1N(Cc1ccccc1)S2(=O)=O	i	i	-33	i	i
Cc1cc(C(=O)COC(=O)C2=NNC(=O)CC2)c(C)n1-c1ccc(OC(F)F)cc1	i	i	-34.6	i	i
COC(=O)c1ccc(C(=O)OC)c(NC(=O)c2cnn3c(C(F)F)cc(-c4ccccc4)nc23)c1	i	i	i	i	i
CC(C)CC1(C)N=C(c2ccccc2)C(=S)N1 (stereo not drawn)	i	i	-40	i	i
COc1ccc(OC)c(/C=C(/C#N)c2nc(-c3ccc(-c4ccccc4)cc3)cs2)c1	i	i	i	i	i
COc1ccccc1CNC(=O)CCNC(=O)c1ccco1	i	i	i	i	i
CCn1c(=O)sc2cc(NS(=O)(=O)c3ccc(F)c(C)c3)ccc21	i	i	i	i	i
CCOc1ccccc1CNCc1cccn1-c1nnc(N2CCN(c3ccccc3)CC2)s1	i	i	i	i	i
CCCn1c(Oc2ccccc2)nc2c1c(=O)n(C)c(=O)n2C	i	i	-39	i	i
COc1ccc(CNS(=O)(=O)c2ccc3c(c2)CC(C)N3C(=O)C2CC2)cc1 (stereo not drawn)	i	i	i	i	i
CCN(CC)c1ccc(NC(=O)CN2CCN(c3nc(C)cc(C)n3)CC2)cc1	i	i	-33	i	i

Screens from PubChem BioAssay.
